Shown are actives, neighbours in structure and some others; about 2.4% of the full set was active somewhere.
D2 ag-1: agonists of human D2 dopamine receptor (beta-arrestin). P14416. DiscoveRx PathHunter D2 beta-arrestin, luminescence, 90 min; 100% = 57 uM dopamine signal. activation, % (concentration not given with the values). 0.084% of 360,000 active; in the data active = activation above about 40%; inconclusive = between about 15% and that limit
Target sequence (P14416 whole entry, looked up): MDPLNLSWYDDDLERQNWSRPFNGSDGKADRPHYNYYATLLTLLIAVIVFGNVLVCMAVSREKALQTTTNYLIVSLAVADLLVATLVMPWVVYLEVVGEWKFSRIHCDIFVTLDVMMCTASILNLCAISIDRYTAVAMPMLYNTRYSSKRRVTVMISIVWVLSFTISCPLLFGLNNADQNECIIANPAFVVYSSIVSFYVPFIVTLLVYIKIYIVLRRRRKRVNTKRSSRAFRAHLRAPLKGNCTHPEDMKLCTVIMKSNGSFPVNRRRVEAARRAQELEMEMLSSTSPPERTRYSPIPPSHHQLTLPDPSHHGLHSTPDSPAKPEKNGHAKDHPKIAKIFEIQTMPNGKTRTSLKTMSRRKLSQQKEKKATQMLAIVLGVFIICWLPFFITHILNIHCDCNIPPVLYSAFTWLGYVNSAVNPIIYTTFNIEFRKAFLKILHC
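Agonist mode: compounds alone added to overnight-plated D2 PathHunter cells for 90 min at 37 C, with 57 uM final dopamine (EC100) defining full response. Beta-arrestin recruitment detected by chemiluminescent reagent, read after 1 h at ambient temperature.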
D2 PAM-1: human D2 receptor positive allosteric modulation | P14416 | DiscoveRx D2 beta-arrestin cells, luminescence, 90 min; 100% = 57 uM dopamine signal | potentiation, % (no concentration beside the values) | 0.23% of 360,000 active; in the data active = potentiation above about 50%; inconclusive = mostly about 30% to 49%
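PathHunter D2 cells, attached overnight at 37 deg C, received compound in DMSO plus dopamine at EC20 (50 nM final) for 90 min at 37 deg C. Beta-arrestin recruitment was read as luminescence after 1 h with detection reagent at ambient temperature.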
D2 ag-2: activates the human D2 dopamine receptor; HEK293 T-REx D2 cells, calcium flux agonist mode; 0.53% of 340,000 active; activation, % at 2 µM; P14416;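 active = activation over 3 SD above normal in the single-dose calcium agonist read, cut at about 30% in these data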
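In this primary screen, compounds producing a positive calcium signal within 180 s of addition to tetracycline-induced, force-coupled HEK293 Trex D2 cells are flagged; cells are dye-loaded with a no-wash calcium kit beforehand.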
D2 antag: antagonizes the human D2 dopamine receptor; P14416; HEK293 TREx D2 cells, calcium flux, dopamine EC80; inhibition, % at 10 µM; 2% of 340,000 active; in the data active = inhibition above about 30%; inactive = below that, where a call was filed
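HEK293 T-REx D2 cells, tet-induced, calcium dye no-wash. Cpd pintool add, 180 s kinetic, then EC80 DA, 180 s kinetic. Ca flux read.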
D2 PAM-2: positive allosteric modulators of human D2 dopamine receptor. P14416. HEK293 T-REx D2, calcium flux, EC20 dopamine potentiation. potentiation, % at 10 µM. 0.34% of 340,000 active;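 active = potentiation over 3 SD above the plate norm, cut at about 30% in these data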
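Potentiation of an EC20 dopamine calcium response measured kinetically over 180 s, after a preceding 180 s compound-only read flagging agonists. Cells: inducible Hek293 Trex D2 line, 4000/well, cultured overnight at 30 C before dye loading.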
A number is an active result; . = inactive; ? = inconclusive; / = no result given.

SMILES	D2 ag-1	D2 PAM-1	D2 ag-2	D2 antag	D2 PAM-2
COc1ccccc1NC(=O)Cn1c(=O)n(Cc2cccs2)c(=O)c2cccnc21	/	/	.	/	.
O=C(O)COc1ccccc1/C=C1\SC(=S)N(NC(=O)c2ccccc2O)C1=O	.	.	.	.	.
CCCC[n+]1ccn(-c2nc3ccccc3nc2[N-]S(=O)(=O)c2ccc(C)cc2)c1	.	.	.	.	.
CCN1CCN(C(=O)c2ccc3c(c2)c(C)c(C)n3Cc2ccccc2)CC1	.	.	.	38	.
CCCCCC1=CCC/C1=N\NC(=O)c1ccc2c(c1)OCO2	.	.	.	31	.
COc1ccc(/C(C)=N/NC(=O)c2nnn(-c3nonc3N)c2-c2ccccc2)cc1	.	.	31	.	.
COc1cc(-c2cc(=O)c3c(O)c(OC)c(OC)c(O)c3o2)ccc1O	.	87.9	.	.	.
CCN1CCN(C(=O)c2oc(=O)c3ccccc3c2-c2ccc(C)cc2)CC1	.	.	.	59	.
Cc1nn(Cc2ccccc2Cl)c2sc(C(=O)Nc3nccs3)cc12	.	.	.	38	.
COc1ccccc1N1CCN(Cc2cn[nH]c2-c2ccc(F)cc2)CC1	.	.	.	82.2	.
CC(=O)C1=C(O)C(=O)N(c2ccc(Br)cn2)C1c1ccccc1[N+](=O)[O-] (stereo not given)	.	.	.	31	.
Cc1cc(C)n2nc(SCC(=O)Nc3cc(Cl)ccc3C)nc2n1	/	/	.	/	.
Cc1ccc(OCc2cc(C(=O)N(C)C3CCCc4ccccc43)no2)cc1C (stereo not given)	.	.	/	/	/
COc1cccc(C(=O)NN2c3ccccc3CCc3ccccc32)c1	.	.	.	51	.
CN1C(=O)c2ccc(NC(=O)c3c(C(=O)O)cccc3[N+](=O)[O-])cc2C1=O	.	.	.	34	.
CSc1ccc(OC2CCN(Cc3ccccc3)CC2)cc1	.	.	.	31	.
O=C(CN1CCN(c2ccccn2)CC1)Nc1ccc(F)cc1	.	.	.	.	.
Cc1cccc(N2C(=O)C(Cl)=C(Nc3c(C)n(C)n(-c4ccccc4)c3=O)C2=O)c1C	.	.	.	.	.
CC(=O)N1CCN(C(=O)CCc2nc3ccccc3c(=O)[nH]2)CC1	.	.	/	/	/
CCn1c(SC(C)C(=O)NCC2CCCO2)nc2ccccc21 (stereo not given)	.	.	.	31.0	.
CC(NC(=O)Cc1ccc(F)cc1)C(c1cccs1)N1CCN(C)CC1 (stereo not given)	.	.	.	.	50
NS(=O)(=O)c1ccc(NC(=O)c2cccc3cc4ccccc4nc23)cc1	.	.	/	/	/
Cc1ccccc1/C=C\c1nc2ccccc2c(=O)[nH]1	.	.	.	33	.
CC(CNC(=O)C1CCN(S(=O)(=O)c2ccc3c(ccn3C)c2)CC1)c1ccccc1 (stereo not given)	/	/	.	/	.
CN1CCN(C2=Nc3ccccc3Oc3ccc(Cl)cc32)CC1	.	.	.	91	.
SMILES	D2 ag-1	D2 PAM-1	D2 ag-2	D2 antag	D2 PAM-2
CCCC(=O)Nc1cc(C)c2c(=O)oc3ccccc3c2n1	.	.	.	.	.
COc1ccc(-c2cc(C(=O)NCc3ccc(Cl)cc3)no2)cc1OC	.	.	.	.	.
COC(=O)C(C)Sc1ccc2nnc(CCNS(=O)(=O)c3ccccc3)n2n1 (stereo not given)	.	.	.	37	.
Cc1ccc(NC(=O)CCC(=O)N/N=C/c2ccc(O)cc2)cc1	.	.	.	.	.
CCOC(=O)Nc1ccc2c(c1)Nc1ccccc1S2	.	62.6	.	.	.
COc1cc(S(=O)(=O)N2CCCCC2)ccc1NC(=O)c1ccccc1Cl	.	.	.	.	48
CCCCC1(C)OC(=O)C(=Cc2ccc(-c3ccc(Cl)c(C(=O)O)c3)o2)C(=O)O1 (stereo not given)	.	.	.	41.9	.
CC1CCN(C(=O)CSc2nc3ccccc3[nH]2)CC1	.	.	.	.	.
Cc1cccc(NC(=O)Cn2cc(C(=O)C3CCCCC3)c3ccccc32)c1	/	/	.	/	.
Cc1ccccc1-n1c(-c2ccncc2)n[nH]c1=S	.	.	.	.	.
